# In PubChem BioAssay (EPA / NIEHS):
# Calls of active or inactive are those of the source. The calls were made as follows: active = hit-call score of the fitted dose curve at least 0.9, where 1 is the maximum; inactive = score below 0.9.
# Assays:
# [1] = CEETOX_H295R_TESTO: CeeTox H295R High-throughput Steroidogenesis Assay for Testosterone (TESTO) (AID 2283457); settings: actives raise or lower the signal;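 as to AC50: cells exposed to chemicals for 48 h before medium collection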
# Method in brief: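 Steroidogenesis in H295R cells following OECD 456 with minor changes; 48 h exposure. Medium testosterone by HPLC-MS/MS, DMSO as baseline, with MTT viability run in parallel.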
# [2] = read-out: Cyclin Dependent Kinase Inhibitor 1A (CDKN1A), CDKN1A (gene 1026); assay: LTEA_HepaRG_CDKN1A: Life Technologies and Expression Analysis (LTEA) Assay for Cyclin Dependent Kinase Inhibitor 1A (CDKN1A) using HepaRG (AID 2283450); settings: mRNA level, 48 h; actives raise or lower the signal
# Method in brief: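 Gain or loss of CDKN1A transcript is scored by bidirectional fitting against 0.5% DMSO vehicle. Human HepaRG cultures receive chemicals for 48 h across an 8-point series peaking at 100 uM; expression comes from qRT-PCR.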
# [3] = read-out: Cyclin D1 (CCND1), CCND1 (gene 595); assay: LTEA_HepaRG_CCND1: Life Technologies and Expression Analysis (LTEA) Assay for Cyclin D1 (CCND1) using HepaRG (AID 2283451); settings: mRNA level, 48 h; actives raise or lower the signal
# Method in brief: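 Expression change is measured by qRT-PCR in HepaRG cells after 48 h treatment across eight concentrations topping at 100 uM, with duplicate wells and DMSO (0.5%) serving as baseline for bidirectional fitting.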
# [4] = read-out: catalase (CAT), CAT (gene 847); assay: LTEA_HepaRG_CAT: Life Technologies and Expression Analysis (LTEA) Assay for catalase (CAT) using HepaRG (AID 2283452); settings: mRNA level, 48 h; actives raise or lower the signal
# Method in brief: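 HepaRG cells in serum-free induction medium, 0.5% DMSO vehicle, exposed 48 h in duplicate over 8 half-log concentrations from 100 uM. CAT mRNA measured by qRT-PCR, normalized to ACTB, GAPDH, POLR2A; bidirectional fit versus DMSO.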
# [5] = read-out: flavin-containing dimethylaniline monooxygenases 3 (FMO3), FMO3 (gene 2328); assay: LTEA_HepaRG_FMO3: Life Technologies and Expression Analysis (LTEA) Assay for flavin-containing dimethylaniline monooxygenases 3 (FMO3) using HepaRG (AID 2283453); settings: mRNA level, 48 h; actives raise or lower the signal
# Method in brief: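 HepaRG, 48 h exposure, 8-pt half-log series from 100 uM, 0.5% DMSO vehicle, duplicates; FMO3 transcript by Fluidigm TaqMan qRT-PCR, housekeeping-normalized; gain/loss fit vs DMSO.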
# [6] = read-out: Cytochrome P450 (CYP1A1), CYP1A1 (gene 1543); assay: LTEA_HepaRG_CYP1A1: Life Technologies and Expression Analysis (LTEA) Assay for Cytochrome P450 (CYP1A1) using HepaRG (AID 2283454); settings: mRNA level, 48 h; actives raise or lower the signal
# Protocol: (§1) LTEA_HepaRG is a cell based, multiplexed-readout assay that uses HepaRG, a human liver cell line, with measurements taken at 48 hours after chemical dosing on a 96-well plate.LTEA_HepaRG_CYP1A1 is one of 102 assay component(s) measured in the LTEA HepaRG cell culture assay. It is a marker of NR mediated metabolism.Data from the assay component LTEA_HepaRG_CYP1A1 was analyzed into 1 endpoint. This assay endpoint, LTEA_HepaRG_CYP1A1, was analyzed with bidirectional fitting relative to DMSO as the negative control and baseline of activity. Using a type of inducible reporter, measures of mRNA induction for gain or loss-of-signal activity can be used to understand regulation of transcription factor activity. To generalize the intended target to other relatable targets, this assay endpoint is annotated to the cyp intended target family, where the subfamily is xenobiotic metabolism.
# (§2) A total of 1060 chemcials from the ToxCast library were tested in eight-point concentration-response experiments. Cell culture and cytotoxicity assays were conducted at Thermo Fisher Scientific's Custom Services facility (Madison, WI). […] Fluidigm's 96.96 Dynamic ArrayTM (Fluidigm, Amsterdam, the Netherlands) technology was used for gene expression analyses by quantitative reverse transcription polymerase chain reaction (qRT-PCR, performed by Quintiles/Expression Analysis, Durham, NC)89. […]
# [7] = read-out: CFLAR gene, CFLAR (gene 8837); assay: LTEA_HepaRG_CFLAR: Life Technologies and Expression Analysis (LTEA) Assay for CFLAR gene using HepaRG (AID 2283455); settings: mRNA level, 48 h; actives raise or lower the signal
# Method in brief: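 Differentiated HepaRG cells in serum-free induction medium were exposed 48 h in duplicate to eight half-log concentrations up to 100 uM in 0.5% DMSO; mRNA measured by TaqMan qRT-PCR, normalized to ACTB, GAPDH, POLR2A; bidirectional fitting versus DMSO.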
# [8] = read-out: Forkhead box O1 (FOXO1), FOXO1 (gene 2308); assay: LTEA_HepaRG_FOXO1: Life Technologies and Expression Analysis (LTEA) Assay for Forkhead box O1 (FOXO1) using HepaRG (AID 2283456); settings: mRNA level, 48 h; actives raise or lower the signal
# Method in brief: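 Differentiated HepaRG cells, in serum-free induction medium with 0.5% DMSO, exposed 48 h in duplicate to 8-point half-log series from 100 uM. FOXO1 mRNA measured by TaqMan qRT-PCR, normalized to ACTB, GAPDH, POLR2A; bidirectional fit versus DMSO.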
# [9] = read-out: growth arrest and DNA damage 45 (GADD45A), GADD45A (gene 1647); assay: LTEA_HepaRG_GADD45A: Life Technologies and Expression Analysis (LTEA) Assay for growth arrest and DNA damage 45 (GADD45A) using HepaRG (AID 2283458); settings: mRNA level, 48 h; actives raise or lower the signal
# Protocol: as §1, with “plate.LTEA_HepaRG_GADD45A” for “plate.LTEA_HepaRG_CYP1A1”, “Oxidative Stress.Data” for “NR mediated metabolism.Data”, “LTEA_HepaRG_GADD45A” for “LTEA_HepaRG_CYP1A1”, “LTEA_HepaRG_GADD45A,” for “LTEA_HepaRG_CYP1A1,”, “cell cycle” for “cyp”, “Oxidative Stress.” for “xenobiotic metabolism.”
# as §2
# [10] = read-out: Forkhead box O3 (FOXO3), FOXO3 (gene 2309); assay: LTEA_HepaRG_FOXO3: Life Technologies and Expression Analysis (LTEA) Assay for Forkhead box O3 (FOXO3) using HepaRG (AID 2283459); settings: mRNA level, 48 h; actives raise or lower the signal
# Method in brief: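 Differentiated human HepaRG cells, 48 h post-plating, exposed in duplicate for 48 h in serum-free induction medium; 8-point half-log series from 100 uM in 0.5% DMSO. FOXO3 mRNA by TaqMan qRT-PCR, normalized to ACTB/GAPDH/POLR2A; bidirectional fit versus DMSO.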
smiles,measurement,setting,value
COc1cc2ncnc(Nc3cccc(Cl)c3)c2cc1OC,outcome,[1],inactive
O=c1cc(-c2ccccc2)oc2cc(O)cc(O)c12,AC50,[1],5610 nM (active)
O=C(O)c1ccc([N+](=O)[O-])cc1,outcome,[2],inactive
same,outcome,[3],inactive
same,outcome,[4],inactive
same,outcome,[5],inactive
same,outcome,[6],inactive
same,outcome,[7],inactive
same,outcome,[8],inactive
same,outcome,[9],inactive
same,outcome,[10],inactive
O=C(O)C[C@H](O)C[C@H](O)/C=C/c1c(C2CC2)nc2ccccc2c1-c1ccc(F)cc1,AC50,[1],87.1 nM (active)
CC1(C)[C@H](C(=O)OCc2cccc(Oc3ccccc3)c2)[C@@H]1C=C(Cl)Cl,outcome,[1],inactive
C=CC(C)(C)O,outcome,[1],inactive
Nc1cc([N+](=O)[O-])ccc1Cl,outcome,[1],inactive
